Records with an inconclusive call do not appear. Activity calls are given as the source filed them. Calls come from the whole dose curve; as a rule, active = well fitted curve in the direction sought with a large enough effect; inconclusive = small, poorly fitted or top-dose-only effect, or another doubt; inactive = no such curve, though single readings can be large; an effect the other way counts as inactive or inconclusive.
Tests used:
[1] = target: Calcium and integrin-binding protein 1 (Homo sapiens) (UniProt Q99828); assay: Primary qHTS for Identification of Calcium Integrin Binding Protein 1 (CIB1) Competitor (AID 1508620); conditions: CIB1-GST / FITC-alphaIIb peptide fluorescence polarization; series mostly up to 57.7 µM;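 note: GST tagged CIB1 binding a fluorescein labelled alphaIIb integrin peptide tracer; top concentration of the series differs between compounds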
Calcium and integrin-binding protein 1 (Homo sapiens), sequence (Q99828 whole entry, looked up): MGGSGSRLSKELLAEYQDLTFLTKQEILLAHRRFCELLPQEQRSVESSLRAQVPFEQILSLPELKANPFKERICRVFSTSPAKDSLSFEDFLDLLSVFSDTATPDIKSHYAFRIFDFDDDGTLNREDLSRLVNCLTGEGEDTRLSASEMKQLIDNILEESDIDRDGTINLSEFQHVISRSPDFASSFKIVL
Method in brief: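 Fluorescence polarization competition: GST-tagged CIB1 (1 uM final) preincubated with compound 15 min at room temperature, then FITC-labelled alphaIIb peptide (100 nM final) added. After 15 min at room temperature, polarization read at Ex 480/Em 540.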

[2] = Primary qHTS for inhibitors of nuclear receptor binding SET domain protein 2 (NSD2) in an isogenic RCH-ACV NSD2 p.E1099K mutant (9B) (AID 1645876); conditions: RCH-ACV NSD2 E1099K (9B) viability, CellTiter-Glo, 72 h; series mostly up to 44.9 µM; note: nearly all actives have a fitted effect of over 70% in size
[3] = Primary qHTS for inhibitors of nuclear receptor binding SET domain protein 2 (NSD2) in an RCH-ACV wild type WT cells (2C) (AID 1645877); conditions: RCH-ACV (leukaemia line) NSD2 WT (2C) viability, CellTiter-Glo, 72 h; series mostly up to 44.9 µM; note: nearly all actives have a fitted effect of over 70% in size
% is set by controls: 0 for no effect and ±100 for the full control effect.

COc1c(-c2ccc(O)cc2)cc(OC)c2c1oc1cc(O)c(OC3OC(CO)C(O)C3O)cc12 (stereo unspecified)
inactive: Potency [1] | Potency [2] | Potency [3]

CC1=CC2=C(C)C(=O)[C@](C)(O)[C@H](O)C2=CO1
inactive: Potency [1] | Potency [2] | Potency [3]

C[C@@H]1O[C@@H](O[C@H]2[C@H](OC(=O)[C@]34CCC(C)(C)C[C@H]3C3=CCC5[C@@]6(C)CC[C@H](O[C@@H]7O[C@H](CO[C@@H]8OC[C@H](O)[C@H](O)[C@H]8O[C@@H]8OC[C@@H](O)[C@H](O)[C@H]8O)[C@@H](O)[C@H](O)[C@H]7O)C(C)(C)C6CC[C@@]5(C)[C@]3(C)C[C@H]4O)O[C@H](CO)[C@@H](O)[C@@H]2O)[C@H](O[C@@H]2O[C@H](CO)[C@@H](O)[C@H](O)[C@H]2O)[C@H](O)[C@H]1O[C@@H]1OC[C@@H](O)[C@H](O[C@@H]2OC[C@@H](O)[C@H](O)[C@H]2O)[C@H]1O (stereo partly specified)
inactive: activity change, negative = inhibition [1] 0.603% [at 12.4 µM] | activity change, negative = viability loss [2] 4.39% [at 4.96 µM] | activity change, negative = cell killing [3] 4.37% [at 4.96 µM]

COC(=O)C1(O)C(OC(C)=O)CCC2C3(CC(c4ccoc4)OC3=O)C(C)=CCC21C(=O)OC (stereo unspecified)
inactive: Potency [1] | Potency [2] | Potency [3]

CC(C)=CCC/C(C)=C/CO[C@@H]1O[C@H](CO[C@@H]2OC[C@](O)(CO)[C@H]2O)[C@@H](O)[C@H](O)[C@H]1O
inactive: Potency [1] | Potency [2] | Potency [3]

CCC12CCCN3CCc4c(n(c5ccccc45)C(O)C1)C32 (stereo unspecified)
inactive: Potency [1] | Potency [2] | Potency [3]

CC1=C2C[C@@]3(C)[C@@H](CCC[C@@H]3C)C[C@@]2(O)OC1=O
inactive: Potency [1] | Potency [2] | Potency [3]
